Results published in PubChem BioAssay (NCATS).
Where “and” joins values, the source holds several entries; their conditions need not be identical. Equal values may be shown once. Records with an inconclusive call do not appear. Calls of active or inactive are those of the source. Calls follow the shape of the dose curve; as a rule, active = well fitted curve in the direction sought with a large enough effect; inconclusive = small, poorly fitted or top-dose-only effect, or another doubt; inactive = no such curve, though single readings can be large; an effect the other way counts as inactive or inconclusive.

What was measured:
[1] = Viability qHTS for spleen associated tyrosine kinase inhibitor (SYKi) naive MV4-11 cells (AID 1963823); also: nearly all actives have a fitted effect of over 40% in size; also: potency is read from the fitted curve at half-maximal effect
In short: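 SYK inhibitor-naive MV4-11 cells, 500 per well, exposed to compounds for 72 hr at 37 C, 5% CO2. Viability read as CellTiter-Glo luminescence after 10 min at room temperature.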

[2] = Quantitative highthroughput screen to assess conditional lethalithy of NOMO1 cells grown in RPMI1640 with untreated serum (RPMI+s) (AID 1963876); also: nearly all actives have a fitted effect of over 35% in size; also: potency is read from the fitted curve at half-maximal effect;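 as to Viability: 100% = DMSO wells and 0% = empty wells without cells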
In short: (§1)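 Each medium arm—HPLM with 10% dialyzed FBS, or RPMI1640 with 5 mM glucose and 10% untreated or dialyzed FBS—was screened against an 11-point, 3-fold compound titration for 48 h at 37 °C, with CellTiter-Glo luminescence as endpoint.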

[3] = Quantitative highthroughput screen to assess conditional lethalithy of NOMO1 cells grown in RPMI1640 with dialyzed fetal bovine serum (RPMI+ds) (AID 1963877); also: nearly all actives have a fitted effect of over 30% in size; also: potency is read from the fitted curve at half-maximal effect;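 as to Viability: series mostly up to about 46 µM; 100% = DMSO control wells and 0% = empty wells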
In short: as §1

[4] = Quantitative highthroughput screen to assess conditional lethalithy of P12 Ichikawa cells grown in RPMI1640 with dialyzed fetal bovine serum (RPMI+ds) (AID 1963880); settings: Potency: P12-Ichikawa viability; also: nearly all actives have a fitted effect of over 35% in size; also: potency is read from the fitted curve at half-maximal effect;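 as to Viability: 100% = DMSO wells and 0% = empty wells on each plate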
In short: as §1

[5] = Quantitative highthroughput screen to assess conditional lethalithy of P12 Ichikawa cells grown in RPMI1640 with untreated serum (RPMI+s) (AID 1963881); settings: Potency: viability; also: nearly all actives have a fitted effect of over 35% in size; also: potency is read from the fitted curve at half-maximal effect;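 as to Viability: series mostly up to about 46 µM; 100% = DMSO wells and 0% = empty wells without cells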
In short: as §1

[6] = Cellular viability qHTS for adrenocortical cancer (ACC) cell line NCI-H295R (AID 1963990); also: nearly all actives have a fitted effect of over 60% in size; also: potency is read from the fitted curve at half-maximal effect
In short: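 Adrenocortical carcinoma cells, suspended at 300 000 cells/mL in serum-free DMEM plus ITS, rested overnight before pin transfer of compound. After two days' incubation, ATP-dependent luminescence was recorded and curve-fitted.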

[7] = Cellular viability qHTS for adrenocortical cancer (ACC) cell line SW-13 (AID 1963989); settings: SW-13 ACC cells viability, CellTiter-Glo, 48 h; activity (max response): stronger effect = lower value; also: nearly all actives have a fitted effect of over 65% in size; also: potency is read from the fitted curve at half-maximal effect;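 as to activity (max response): cells grown in serum-free medium with ITS supplement; % is scaled to controls: 0 for no effect and ±100 for the full control effect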
In short: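 IC50 and maximal-response values come from four-parameter logistic fits of titration data. SW-13 cells in serum-free medium received compounds (up to 46 uM final) for 48 h before CellTiter-Glo luminescence.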

[8] = Quantitative highthroughput screen to assess conditional lethalithy of P12 Ichikawa cells grown in Human Plasma-Like Medium with dialyzed fetal bovine serum (HPLM+ds) (AID 1963879); settings: Potency: viability; also: nearly all actives have a fitted effect of over 35% in size; also: potency is read from the fitted curve at half-maximal effect; as to Viability: series mostly up to about 46 µM
In short: as §1

[9] = Quantitative highthroughput screen to assess conditional lethalithy of SEM cells grown in Human Plasma-Like Medium with dialyzed fetal bovine serum (HPLM+ds) (AID 1963882); also: nearly all actives have a fitted effect of over 35% in size; also: potency is read from the fitted curve at half-maximal effect; as to Viability: series mostly up to about 46 µM
In short: as §1

[10] = Quantitative highthroughput screen to assess conditional lethalithy of SEM cells grown in RPMI1640 with unreated serum (RPMI+s) (AID 1963883); also: nearly all actives have a fitted effect of over 35% in size; also: potency is read from the fitted curve at half-maximal effect;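 as to Viability: 100% = DMSO wells and 0% = empty wells without cells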
In short: as §1

[11] = Quantitative highthroughput screen to assess conditional lethalithy of SEM cells grown in RPMI1640 with dialyzed fetal bovine serum (RPMI+ds) (AID 1963884); also: nearly all actives have a fitted effect of over 35% in size; also: potency is read from the fitted curve at half-maximal effect;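 as to Viability: series mostly up to about 46 µM; 100% = DMSO control wells and 0% = empty wells without cells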
In short: as §1

[12] = Quantitative highthroughput screen to assess conditional lethalithy of NOMO1 cells grown in Human Plasma-Like Medium with dialyzed fetal bovine serum (HPLM+ds) (AID 1963878)
In short: as §1

CC(C)(C)c1cc(NC(=O)Nc2ccc(-c3cn4c(n3)sc3cc(OCCN5CCOCC5)ccc34)cc2)no1
inactive: Potency [1] | Potency [2] | Potency [3] | Potency [4] | Potency [5] | Potency [6]

COC(=O)Nc1nc2ccc(C(=O)c3ccc(F)cc3)cc2[nH]1
active: Potency [1] 731 nM and 332 nM | Potency [7] 355 nM | Potency [6] 0.112 µM
inactive: Potency [2] | Potency [3]

N#Cc1ccnc(N2C(=O)CC[C@H]2C(=O)N(c2cncc(F)c2)[C@H](C(=O)NC2CC(F)(F)C2)c2ccccc2Cl)c1
active: Potency [2] 2.34 µM | Potency [8] 1.48 µM | Potency [5] 2.95 µM | Potency [9] 3.31 µM | Potency [10] 1.32 µM | Potency [11] 3.31 µM
inactive: Potency [1] | Potency [6]

Cc1cc2nc3c(=O)[nH]c(=O)nc-3n(CC(O)C(O)C(O)CO)c2cc1C (configuration not stated)
inactive: Potency [1] | Potency [2] | Potency [3] | Potency [8] | Potency [4] | Potency [5] | Potency [9] | Potency [10] | Potency [11] | activity (max response) [7] 9.67% | Potency [6]

O=C(NC[C@H](O)CO)c1ccncc1Nc1ccc(I)cc1F
inactive: Potency [8]
active: Potency [1] 235 nM | Potency [2] 0.469 µM | Potency [6] 31.6 µM

NCCCC(O)(P(=O)(O)O)P(=O)(O)O
inactive: Potency [1] | activity (max response) [7] -4.27% | Potency [6]
active: Potency [3] 16.6 µM | Potency [9] 16.6 µM | Potency [10] 2.96 µM | Potency [11] 3.72 µM

CON(C)C(=O)N1N=C(c2cc(F)ccc2F)S[C@@]1(CCCN)c1ccccc1
active: Potency [1] 9.2 nM | Potency [2] 0.0209 µM | Potency [3] 0.0234 µM | Potency [8] 0.0263 µM | Potency [4] 0.0331 µM | Potency [5] 0.0209 µM | Potency [9] 0.0052 µM | Potency [7] 14.1 nM | Potency [6] 0.0562 µM

c1cc(CN2CCCNCCNCCCNCC2)ccc1CN1CCCNCCNCCCNCC1
inactive: Potency [1] | Potency [2] | Potency [12] | Potency [8] | Potency [5] | Potency [9] | Potency [10] | Potency [11] | activity (max response) [7] -19.4% | Potency [6]

CN1CCC(COc2cnc(-c3cccc(Cn4nc(-c5cccc(C#N)c5)ccc4=O)c3)nc2)CC1
inactive: Potency [2] | Potency [12] | Potency [4] | Potency [5] | Potency [9] | Potency [10] | Potency [11]
active: Potency [1] 7.42 µM and 8.2 µM | Potency [6] 25.1 µM

CN1CCN(c2ncc(-c3cc(Cl)cc(Cl)c3Cl)c(N)n2)CC1
inactive: Potency [9] | Potency [11]
active: Potency [1] 16600 nM | Potency [2] 0.332 µM | Potency [8] 2.64 µM | Potency [4] 3.72 µM | Potency [6] 22.4 µM

CS(=O)(=O)CCNCc1ccc(-c2ccc3ncnc(Nc4ccc(OCc5cccc(F)c5)c(Cl)c4)c3c2)o1
inactive: Potency [8]
active: Potency [1] 20.6 µM and 14.8 µM | Potency [2] 18.7 µM | Potency [4] 18.7 µM | Potency [5] 18.7 µM | Potency [11] 23.5 µM | Potency [7] 18.4 µM and 14.1 µM | Potency [6] 23.1 µM and 17.8 µM

Cc1cccc(Nc2ccncc2S(=O)(=O)NC(=O)NC(C)C)c1
inactive: Potency [1] | Potency [2] | Potency [3] | Potency [8] | Potency [4] | Potency [5] | Potency [9] | Potency [10] | Potency [11] | activity (max response) [7] -3.35% | Potency [6]

CC(C(=O)O)c1ccc(-c2ccccc2)c(F)c1 (configuration not stated)
inactive: Potency [1] | Potency [2] | Potency [3] | Potency [12] | activity (max response) [7] -8.73% | Potency [6]
active: Potency [9] 14.8 µM

C[C@H]1COc2c(N3CCN(C)CC3)c(F)cc3c(=O)c(C(=O)O)cn1c23
inactive: Potency [1] | activity (max response) [7] 6.21% | Potency [6]
active: Potency [3] 23.5 µM | Potency [8] 8.33 µM | Potency [5] 4.18 µM | Potency [10] 13.2 µM | Potency [11] 1.32 µM

O=C(O)Cn1nnc(-c2cc(N3CCC(Oc4cc(F)ccc4Br)CC3)no2)n1
active: Potency [2] 1.05 µM | Potency [8] 9.35 µM | Potency [4] 11.8 µM | Potency [5] 9.35 µM
inactive: Potency [1] | Potency [10] | Potency [11] | Potency [6]

Cc1cnc(-c2cc(N3CCN(C(=O)CCS(C)(=O)=O)CC3)ncc2Cl)c(C)c1
inactive: Potency [1] | Potency [2] | Potency [3] | Potency [8] | Potency [4] | Potency [9] | Potency [10] | Potency [11] | activity (max response) [7] -0.258% | Potency [6]

O=C(O)CCC=CCC[C@@H]1[C@H](N2CCCCC2)[C@@H](O)C[C@@H]1OCc1ccc(-c2ccccc2)cc1
inactive: Potency [1] | Potency [3] | Potency [8] | Potency [4] | Potency [5] | Potency [9] | Potency [10] | Potency [11] | activity (max response) [7] -17.1%

C[C@H](NC(=O)Cc1cc(F)cc(F)c1)C(=O)N[C@@H]1C(=O)N(C)c2ccccc2-c2ccccc21
inactive: Potency [1] | activity (max response) [7] -7.45%
active: Potency [2] 11.8 µM | Potency [3] 14.8 µM | Potency [8] 2.64 µM | Potency [4] 7.43 µM | Potency [5] 7.43 µM | Potency [10] 1.18 µM | Potency [11] 3.32 µM

CCC[C@H]1C[C@H](C(=O)N[C@@H]([C@@H]2O[C@@H](SC)[C@@H](O)[C@@H](O)[C@@H]2O)[C@H](C)Cl)N(C)C1
inactive: Potency [1] | Potency [2] | Potency [3] | Potency [12] | Potency [10] | Potency [11]
